Source: PubChem (Sanford-Burnham Center for Chemical Genomics)
Hits are enriched below; roughly 6.3% of the tested compounds scored in any of these assays.
tim10-1 inh – inhibits growth of tim10-1 mutant yeast; S. cerevisiae tim10-1 ts strain growth, BacTiter-Glo, 24 h; inhibition, % at 20 µM; 330,000 compounds, 2.2% hits; AID 463190;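 active = inhibition of at least 40%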;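 note: mutant grown at 25 °C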
MPTP inh – inhibitors of mitochondrial permeability transition pore. inhibition, % at 10 µM. AID 602449. 360,000 compounds, 1.4% hits. isolated mouse mitochondria, Ca2+ swelling absorbance, 30 min;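 active = inhibition of 50% or more, scaled per plate between neutral and stimulator controls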
tim23-1 inh – growth inhibitors of tim23-1 mutant yeast; S. cerevisiae tim23-1 growth, BacTiter-Glo luminescence, 24 h; inhibition, % at 20 µM; 330,000 compounds, 1.3% hits; AID 463212;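 active = growth inhibition of the mutant yeast at or above 50%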;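 note: temperature-sensitive mutant grown at 25 °C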
TIM10 inh – TIM10 yeast growth inhibition. S. cerevisiae TIM10 strain growth, BacTiter-Glo luminescence, 24 h. 330,000 compounds, 1.4% hits. inhibition, % at 10 µM;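 active = inhibition of 40% or more at the single tested concentration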;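 note: wild-type TIM10 isogenic control strain grown at permissive 25 °C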
Mdm2 MdmX PPI – human Mdm2/MdmX binding inhibition; O15151+Q00987; SaOS-2 split-luciferase Mdm2/MdmX complementation, luminescence; inhibition, % at 8 µM; 330,000 compounds, 3% hits; AID 485346;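 active = inhibition of at least 50% at 8 µM in the primary screen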
tim10-1 conf – confirmation of tim10-1 mutant yeast growth inhibitors; shares compounds with tim10-1 inh; S. cerevisiae tim10-1 ts strain growth, BacTiter-Glo, 24 h; inhibition, % at 20 µM; 7,400 compounds, 56% hits;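 active = inhibition of yeast growth at or above a set limit in either of two repeat tests at 20 µM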;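 note: tim10-1 mutant grown at permissive 25 °C to find synthetic lethal compounds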
Large screens that a line does not name were inactive (follow-up assays come after a bar, where shown).

Cn1c(CSc2nnc(SCc3ccccc3)s2)nc2ccccc21	tim10-1 inh 56 | tim10-1 conf 42
CC1CCN(S(=O)(=O)c2ccc(NC(=O)Cc3cccs3)cc2)CC1	tim10-1 inh 54 | tim10-1 conf 36
CC(=O)c1ccc2cc3c(cc2c1)OCO3	none (no result: tim10-1 inh, tim23-1 inh, TIM10 inh, Mdm2 MdmX PPI)
COc1ccc(-c2nn(CC(=O)Nc3ccc(Cl)c(Cl)c3)c(=O)c3ccccc23)cc1	none
CCN(CC)S(=O)(=O)c1ccc(N/N=C/c2ccc(O)cc2)nc1	tim10-1 inh 42 | tim10-1 conf 34
Cc1nn(-c2ccccc2)c(Cl)c1/C=N/NC(=O)OC(C)(C)C	tim10-1 inh 44 | tim10-1 conf inactive
CCc1ccc([C@@H]2CC(=O)[C@@H]3CN(S(=O)(=O)c4ccc(Cl)cc4)[C@H](c4ccc(C)cc4)C[C@@H]3N2S(=O)(=O)c2ccc(C)cc2)cc1	none (no result: tim10-1 inh, tim23-1 inh, TIM10 inh, Mdm2 MdmX PPI)
COc1ccc(C(=S)N2CCN(c3cccc(Cl)c3)CC2)c(OC)c1	none
CC1CCCN(S(=O)(=O)c2ccc(C(=O)Nc3nnc(-c4ccccc4Cl)o3)cc2)C1 (stereo unspecified)	tim10-1 inh 42 | tim10-1 conf inactive
OC1CCN(c2ncnc3c2nnn3Cc2c(F)cccc2Cl)CC1	tim10-1 inh 43 | tim10-1 conf inactive
COc1ccccc1N(C)S(=O)(=O)c1ccc(C(=O)Nc2ccc(N3CCOCC3)cc2)cc1	tim10-1 inh 47 | tim10-1 conf 33
S=C(NCc1ccco1)N1CCN(c2ccc(Cl)cc2)CC1	tim10-1 inh 49 | tim10-1 conf inactive
CCOC(=O)C1CCN(C2=NC(=O)/C(=C/c3ccc(OC)c(OC)c3)S2)CC1	none
COc1ccc(CCNC(=O)C(F)(F)F)cc1S(N)(=O)=O	none (no result: tim10-1 inh, tim23-1 inh, TIM10 inh, Mdm2 MdmX PPI)
CNC(=S)N/N=C(\C)c1ccc(-n2ccnc2)cc1	none
COC(=O)C1CCN(C2CC(=O)N(c3cc(C)cc(C)c3)C2=O)CC1 (stereo unspecified)	tim10-1 inh 40 | tim10-1 conf 32
O=C1CC(Sc2nnc(-c3ccccc3)o2)C(=O)N1c1ccccc1 (stereo unspecified)	tim10-1 inh 51 | tim10-1 conf 51
COc1ccc(-c2nnc3c4ccccc4c(C)nn23)cc1	tim10-1 inh 49 | tim10-1 conf inactive
CC(=O)c1ccc(-c2cnc3c(NC=O)cc(-c4cnn(C)c4)cn23)cc1	none (no result: tim10-1 inh, tim23-1 inh, TIM10 inh, Mdm2 MdmX PPI)
O=S(=O)(Nc1cc(Cl)ccn1)c1ccc(Cl)cc1	tim10-1 inh 42 | tim10-1 conf inactive
CCCS(=O)(=O)NC(=O)C1(C)CCCN(C(=O)c2ccc3c(c2)OCO3)C1 (stereo unspecified)	none (no result: tim10-1 inh, tim23-1 inh, TIM10 inh, Mdm2 MdmX PPI)
COC(=O)c1c(NC(NC(=O)C(C)(C)C)C(Cl)(Cl)Cl)sc2c1CCC2 (stereo unspecified)	none
CNc1nc(Nc2ccc(C)cc2C)c2sccc2n1	none (no result: tim10-1 inh, tim23-1 inh, TIM10 inh, Mdm2 MdmX PPI)
OC(c1cccc(Cl)c1)c1ncc(-c2cccc3ccccc23)[nH]1 (stereo unspecified)	none (no result: tim10-1 inh, tim23-1 inh, TIM10 inh, Mdm2 MdmX PPI)
COC(=O)c1ccc(OC(=O)CS(=O)c2ccccc2[N+](=O)[O-])cc1 (stereo unspecified)	tim10-1 inh 55 | tim10-1 conf 36
COc1ccc(C(C)(NC(C)=O)c2nc(-c3cnc4ccccc4c3)cs2)cc1 (stereo unspecified)	none (no result: tim10-1 inh, tim23-1 inh, TIM10 inh, Mdm2 MdmX PPI)
CCC1CCCCN1S(=O)(=O)c1ccc(C(=O)Nc2nnc(-c3cccs3)o2)cc1 (stereo unspecified)	tim10-1 inh 45 | tim10-1 conf inactive
CC1=CC2=C(OC1N(C)C)c1cccc3cccc(c13)C2=O (stereo unspecified)	tim10-1 inh 47 | tim10-1 conf 55
CCc1ccc(-n2c(Cc3ccccc3)n[nH]c2=S)cc1	tim10-1 inh 48 | tim10-1 conf inactive
O=C(/C=C/c1ccco1)N1CCN(c2ccccc2)CC1	none
N#CCCN(Cc1ccccc1)C(=S)NC(=O)c1ccccc1	tim10-1 inh 40 | tim10-1 conf inactive
Cc1ccc(C)c2c1[nH]c1ccccc12	tim10-1 inh 41 | tim10-1 conf 38
CC(C)(O)C#Cc1ccc(C(=O)N2CCN(c3ccc([N+](=O)[O-])cc3)CC2)cc1	tim10-1 inh 46 | tim10-1 conf 38
